# Shown are actives, neighbours in structure and some others; about 2.7% of the full set was active somewhere.
# KKLEB cytotox – cytotoxicity in KKLEB CF airway cells, primary screen, cytotoxicity control for CF NF-kB inhibitor project, cell-based, uHTS, fluorescence assay plates. KKLEB CF airway cells viability, ATPlite luminescence, overnight; active compounds read low; cells stimulated with P. aeruginosa culture filtrate. activity change (cytotoxicity), % at 5 µM. hit rate 0.36% among 360,000. AID 602141, 2011;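 active means corrected activity change at or below -50% at 5 µM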
# Peg3 promoter – Peg3 promoter-driven luciferase inhibitors, primary screen, cell-based, HeLa, luciferase luminescence; HeLa PEG-Prom luciferase reporter, overnight; inhibition, % at 20 µM; hit rate 1.7% among 360,000;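 active means inhibition of at least 50% at 20 µM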
# HIF-2a block – HIF-2a reporter inhibitors, primary screen, luminescence, 786-0 RCC cells. 786-0 RCC cells HIF-2a reporter, luciferase luminescence, overnight. inhibition, % at 18.8 µM. hit rate 0.72% among 360,000. AID 624352, 2012;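 active means inhibition of the luminescence signal of 40% or more relative to plate controls, in a single-dose primary screen at 18.75 µM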
# CF NFkB inh – inhibitors of PAF-induced NF-kB signaling, primary screen, cell-based, GFP fluorescence, uHTS | KKLEB NF-kB-GFP reporter, GFP fluorescence overnight | inhibition, % at 5 µM | hit rate 0.86% among 360,000 | AID 588850, 2011;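 active means at least 50% inhibition at 5 µM, scaled per plate between neutral and stimulator controls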;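 further: PAF is a Pseudomonas aeruginosa culture filtrate used as stimulus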
# Shn3 3UTR inh – reduction of Shn3 3'UTR firefly luciferase signal, primary screen, Schnurri-3 inhibitor project, cell-based, Clone20 osteoblasts, set 2 | inhibition, % at 12.5 µM | hit rate 0.52% among 360,000 | Clone20 osteoblast Shn3 3'UTR firefly luciferase, 24 h;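 active means mean inhibition of at least 75% with every replicate also reaching 75%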
# TRPM1 prom inh – inhibitors of MITF-dependent TRPM1 promoter reporter, primary screen, cell-based, SK-MEL-5, single point, luciferase. inhibition, % at 12.5 µM. SK-MEL-5 TRPM1 promoter luciferase, 24 h. hit rate 0.83% among 330,000;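 active means mean inhibition across replicates of 60% or more, whatever share of single replicates reaches that level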
# A number is an active result; 0 = inactive; - = no result shown; ! = a repeat was not active.
SMILES,KKLEB cytotox,Peg3 promoter,HIF-2a block,CF NFkB inh,Shn3 3UTR inh,TRPM1 prom inh
Cc1cc(C)n(CC(=O)N/N=C/c2ccc([N+](=O)[O-])s2)n1,0,0,0,0,0,0
CCN(CC)CCNC(=O)c1ccc(NC(=O)Cc2ccc(OC)c(S(=O)(=O)N3CCOCC3)c2)cc1,0,0,0,0,0,0
CCC[C@@H](CN[C@@H](CNC)C(C)C)NCCCCc1ccccc1,0,59,0,0,0,90
CCCCCn1c(=N)n(CC(O)COc2ccccc2OC)c2ccccc21 (centres undefined),0,0,0,0,86!,0
Cc1ccc(OC(=O)CN2C(=O)c3ccccc3C2=O)cc1C,0,0,0,0,0,0
O=C(NCc1ccc(F)cc1)C1(S(=O)(=O)c2ccc(Cl)cc2)CC1,0,0,0,0,0,0
O=C(Nc1ccccc1NC(=O)c1c(F)c(F)c(F)c(F)c1F)c1c(F)c(F)c(F)c(F)c1F,0,68,0,0,0,0
COc1ccc(/C=C/c2ccc3cccc(O)c3n2)c(OC)c1OC,0,85.8,0,0,0,0
CN(C[C@H](Cc1ccccc1)N(C[C@H](c1ccccc1)N(CCc1ccccc1)N=O)N=O)N=O,0,0,0,0,87,0
COc1ccccc1C(=O)O/N=C(\N)c1ccccn1,0,0,0,0,0,0
COc1cccc(/C=N/Nc2ccc([N+](=O)[O-])cn2)c1O,-91.2,59.4,77.5,100.5,0,0
Cc1ccc(OCC(O)Cn2c(=N)n(CCN3CCCCC3)c3ccccc32)cc1 (centres undefined),0,78,0,0,0,0
COc1ccc(CNCCc2ccccc2)cc1OCC(N)=O,0,0,0,0,0,0
Cc1ccc(N=Cc2cc(Cc3ccccc3Cl)cc([N+](=O)[O-])c2O)c(O)c1,0,0,0,73,0,0
COC(=O)c1ccccc1S(=O)(=O)N(Cc1ccco1)Cc1cc2cc(OC)ccc2[nH]c1=O,0,0,0,0,0,0
CC(=O)N1CCN(C(=O)c2cc(S(=O)(=O)N3CCCCC3)ccc2Cl)CC1,0,0,0,0,0,0
COc1ccc(C(=O)NCCNc2nc3cc(C)cc(C)c3cc2C#N)cc1,-,-,0,-,-,-
COc1ccc(C2NC(=S)NC3=C2CCCC3=C2SCCS2)cc1 (centres undefined),0,0,0,0,0,84.4
NC(c1ccccc1)c1csc(NC(=O)Nc2ccc(OC(F)(F)F)cc2)n1 (centres undefined),0,105.1,0,0,0,-
CCCC1CCC(C(=O)n2nc(N)c3cc4ccc(OC)cc4nc32)CC1 (centres undefined),0,0,0,0,0,-
Nc1cc(=O)[nH]c(SCC(=O)c2ccc(O)cc2O)n1,0,0,0,0,0,0
CCn1cc(C(=O)NCCCN2CC(C)CC(C)C2)c(=O)c2cc(S(=O)(=O)N(C)C3CCCCC3)ccc21 (centres undefined),0,73,0,0,0,0
C/C(=N\NC(=O)c1nnn(-c2nonc2N)c1CN(C)c1ccccc1)c1ccccn1,0,68,0,0,92,0
O=C(N/N=C/c1ccc2c(c1)OCO2)C1CC1,0,0,0,0,0,0
CC(CCc1ccccc1)NC(=O)COC(=O)c1cc(NS(=O)(=O)c2ccc(Cl)c([N+](=O)[O-])c2)ccc1O (centres undefined),0,57,55,0,0,0
Cc1c(C(=O)NCc2ccc([N+](=O)[O-])cc2)sc(=O)n1Cc1ccc2c(c1)OCO2,0,0,0,0,0,-
Cc1ccccc1OCC(O)Cn1c(=N)n(Cc2ccccc2)c2ccccc21 (centres undefined),0,110,0,0,87,0
CCCn1c(=O)n(C)c(=O)c2c(SCC(=O)NC34CC5CC(CC(C5)C3)C4)nc(CC(C)C)nc21,0,0,0,0,0,68
